Structures are written as SMILES. In all, about 360,000 compounds went through this assay and about 2,700 (0.75%) were called active. Cut-off read from the data, not from the text of the source: active = inhibition above about 4.5%; inactive = the rest. Shown is part of a subset that was picked to be rich in actives.

From PubChem BioAssay AID651718 (The Scripps Research Institute Molecular Screening Center, 2012) come the findings set out here.

The assay concerns Methionine sulfoxide reductase A (Bos taurus). Put plainly: bovine MsrA enzyme inhibitors, primary screen, biochemical, absorbance, HTS (AID 651718).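 Note: 0% = vehicle wells with enzyme and 100% = reference inhibitor wells.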 The conditions noted are these: purified bovine MsrA, absorbance read-out; at 15.5 µM; active compounds read high.
For the compound `COc1cc(C2C(C(=O)c3sc(C)nc3C)=C(O)C(=O)N2CCN(C)C)cc(OC)c1OC` (stereo not drawn), the inhibition was 18.4% (active).

For `O=C(N[C@H](C(=O)N1CCC[C@H]1C(=O)NCCc1ccccc1Cl)c1ccccc1)c1ccccc1`, the inhibition was -1.55% (inactive).

Consider `CCOC(=O)C(C)n1cnc2scc(-c3ccc(C)c(C)c3)c2c1=O` (stereo not drawn), for which the inhibition is 8.45% (active).

`Cn1c(=O)c2c(nc(N/N=C/c3cccs3)n2Cc2ccc(Br)cc2)n(C)c1=O`: the inhibition is -0.37% (inactive).

For `CSc1ccc(Oc2cccc3c2S(=O)(=O)N([C@H](C)c2ccccc2)C[C@@H](COCc2ccccc2)O3)cc1C`, the inhibition was 0.09% (inactive).

As to `C/C(=N\NC(=O)COc1c(C)cccc1C)c1cccs1`, the inhibition is -0.04% (inactive).

With `Cn1c(=NC(=O)c2ccco2)sc2cccc(F)c21`, the inhibition was 4.22% (inactive).

With `Cc1ccccc1C(CC(=O)c1cccs1)C(C#N)C#N` (stereo not drawn), the inhibition is 5.15% (active).

As to `COC(=O)[C@H](CC(C)C)NS(=O)(=O)c1c(F)cccc1F`, the inhibition is 1.4% (inactive).

Turning to `C[C@@H]1ON(C)[C@H]2C[C@H]3c4cc(N5CCOCC5)ccc4CCN3C[C@@H]12`, the inhibition was -1.23% (inactive).

In the case of `COCCNC(=S)N/N=C/c1c(C)[nH]c2ccccc12`, the inhibition is 5.52% (active).

Regarding `COc1ccc(-c2ccc3c(n2)CCCN3S(=O)(=O)c2ccc(C)cc2)cc1`, the inhibition was 1.35% (inactive).

In the case of `COc1ccc(/C=C/C(=O)Nc2cccnc2)cc1OC`, the inhibition is 5.32% (active).

Consider `CCCc1ccc(OCc2ccc(C(=O)N/N=C/c3cccc([N+](=O)[O-])c3)o2)c(OC)c1`, for which the inhibition is 0.9% (inactive).

Consider `CCc1ccc(Oc2coc3cc(OC(=O)c4cc5ccccc5oc4=O)ccc3c2=O)cc1`, for which the inhibition is 1.04% (inactive).

On to `CC(=O)Nc1cccc(OCC(=O)/C=C2\N(C)c3ccccc3C2(C)C)c1`, for which the inhibition was 3.18% (inactive).

In the case of `COc1ccc(NC(=O)N(C)C[C@@H]2OCCCC[C@@H](C)Oc3ccc(NC(=O)NC4CCCCC4)cc3C(=O)N([C@H](C)CO)C[C@@H]2C)cc1`, the inhibition was -0.24% (inactive).

In the case of `CCOc1cc(/C=N/NC(=O)c2c(C)nc3ccc(Cl)cn23)ccc1O`, the inhibition was 6.4% (active).

`O=C(COc1cc(Cl)c(Cl)cc1Cl)NCCc1ccccn1`: the inhibition is -0.1% (inactive).

`O=C(NC(Cc1c[nH]c2ccccc12)C(=O)N/N=C/c1ccc(Br)cc1)c1cccs1` (stereo not drawn): the inhibition is 1.85% (inactive).

With `N=C1c2ccccc2-c2ccccc21`, the inhibition was 0.22% (inactive).

Turning to `O=C(Cc1ccccc1)Nc1ccc(NC(=O)c2cccnc2)cc1`, the inhibition is -0.64% (inactive).

Consider `Cc1cc2c(C)nc(N/N=C/c3ccccc3)nc2o1`, for which the inhibition is 3.05% (inactive).

Turning to `COc1ccc(/C=C2/CCCc3ccccc3C2=O)cc1`, the inhibition is 0.69% (inactive).

As for `O=C(/C=C/c1ccco1)NC(=S)N1CCCCC1`, the inhibition was 2.5% (inactive).

Turning to `O=C(NCc1ccccc1)[C@@H]1CCCN1C(=O)[C@H]1CCCN1C(=O)c1cccc(Cl)c1`, the inhibition is -0.24% (inactive).

For the compound `CCCN(CC(=O)Nc1ccccc1OC)C(=O)CCC(=O)c1ccc(F)cc1`, the inhibition is -0.69% (inactive).

In the case of `CSc1nnc(SCc2nc3sc(C(=O)O)c(C)c3c(=O)[nH]2)s1`, the inhibition was 0% (inactive).

A word on the inhibition: it is the relative decrease from the control value, in per cent.
